# Compound activity (PubChem BioAssay)
# Hits are enriched below; roughly 28% of the tested compounds scored in any of these assays.
# CYP2C9 inh = inhibitors of human CYP2C9. inhibition, % at 5 µM. AID 777. 96,000 compounds, 20% hits. CYP2C9 Supersomes, luciferin-H conversion, luminescence;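 active = blocking of liver enzyme CYP2C9 beyond about 50% at 5 µM, limit read from the data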
# Target sequence (P11712 whole entry, looked up): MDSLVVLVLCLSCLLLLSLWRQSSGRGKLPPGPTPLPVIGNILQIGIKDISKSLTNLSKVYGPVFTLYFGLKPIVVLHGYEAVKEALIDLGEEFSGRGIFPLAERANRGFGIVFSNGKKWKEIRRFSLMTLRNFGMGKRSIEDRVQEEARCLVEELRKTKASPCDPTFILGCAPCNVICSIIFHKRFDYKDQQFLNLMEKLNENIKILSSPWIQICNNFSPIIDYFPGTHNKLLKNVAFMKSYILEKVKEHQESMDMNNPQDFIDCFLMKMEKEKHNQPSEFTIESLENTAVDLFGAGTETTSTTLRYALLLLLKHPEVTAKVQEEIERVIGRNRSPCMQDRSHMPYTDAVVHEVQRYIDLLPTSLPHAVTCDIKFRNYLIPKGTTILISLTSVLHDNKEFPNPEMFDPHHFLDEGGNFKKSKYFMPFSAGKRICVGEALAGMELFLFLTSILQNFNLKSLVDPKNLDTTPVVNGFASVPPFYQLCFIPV
# CYP2C19 activ = activators of human cytochrome P450 2C19 | 96,000 tested, under 10 active | P33261 | activation factor at 5 µM | recombinant CYP2C19, luciferin-H EGE luminescence; stronger effect = higher value; 0 = fully inhibited enzyme, 1 = untreated enzyme | AID 1025;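 active = activation factor of at least 2 at 5 µM in the primary screen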;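 note: 0 = wells with 2.5 mM tranylcypromine and 1 = vehicle-only wells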
# CYP2C9 act = increases human cytochrome P450 2C9 activity; P11712; recombinant CYP2C9, luciferin-H conversion, luminescence; stronger effect = higher value; factor 1 = untreated enzyme, 0 = blocked; activation factor at 5 µM; 96,000 compounds, 1.4% hits; AID 1024;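 active = activation factor of 2 or more for CYP2C9 at a 5 µM dose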;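 note: 0 = sulfaphenazole-blocked wells and 1 = vehicle-only wells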
# CYP2C19 inhib = blocks human cytochrome P450 2C19; P33261; CYP2C19 Supersomes, luciferin-H EGE luminescence, 30 min; inhibition, % at 5 µM; 96,000 compounds, 21% hits; AID 778;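 active = CYP2C19 inhibition above a set limit at 5 µM in the primary screen, cut at about 50% in these data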;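 note: plate controls were negative control wells for no effect and 2.5 mM tranylcypromine positive control for full effect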
# Mac1 fbg inh = inhibitors of human CD11b/CD18 binding to fibrinogen. AID 1497. K562 CD11b/CD18 adhesion to fibrinogen, ATPlite luminescence; Mn2+ added to activate the integrin. inhibition, % at 10 µM. P05107+P11215. 93,000 compounds, 0.54% hits;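 active = primary inhibition of 50% or more at 10 µM, then 40% or more on retest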
# Mac1 fbg enh = increases human CD11b/CD18 adhesion to fibrinogen | P05107+P11215 | K562 CD11b/CD18 adhesion to fibrinogen, ATPlite luminescence | activation, % at 10 µM | 93,000 compounds, 0.07% hits;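 active = 10 µM primary screen giving 50% or more activity, confirmed by 40% or more on retest at that dose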
# The depositor's hits bear a star; x = not tested or not shown.
SMILES,CYP2C9 inh,CYP2C19 activ,CYP2C9 act,CYP2C19 inhib,Mac1 fbg inh,Mac1 fbg enh
CCC(C)(C)C(=O)Nc1ccc(OC)cc1[N+](=O)[O-],8.9,0.7,0.9,28.5,x,x
Clc1ccc(-c2cn3nc4c(nc3n2)CCCC4)cc1,6.6,0.8,0.9,17.2,39.0,10.1
COc1ccc(C(=O)/C(=C/c2cccs2)c2nc3ccccc3o2)cc1,68.6*,0.7,0.3,26.0,3.5,-5.5
Cn1ccnc1Sc1nc2ccccc2nc1NS(=O)(=O)c1ccccc1,98.4*,1,0,-3.4,5.3,0.4
COc1ccc(OC)c(NC(=O)CN2C(=O)C3(OCCCO3)c3ccccc32)c1,68.9*,0.9,0.3,13.9,-13.3,-4.7
O=C1C=C(NCc2ccc(Cl)cc2)CC(c2ccco2)C1 (centres undefined),60.2*,0.1,0.4,93.1*,3.7,-4.5
COc1cc(NS(=O)(=O)c2ccc(N/C=C\C(=O)c3ccc(F)cc3)cc2)nc(OC)n1,x,x,x,x,-16.0,1.7
C=CCn1c(SCc2cccc3ccccc23)nnc1-c1cccnc1,-65.6,0.1,1.7,88.7*,13.7,-2.2
CCCCNS(=O)(=O)c1cccc(S(=O)(=O)N2CCCC2)c1,38.2,0.7,0.6,31.6,-7.4,1.2
CC1Cc2ccccc2N1c1ncnc2nc[nH]c12 (centres undefined),22.6,0.9,0.8,14.0,3.5,3.3
COc1ccc(CNC(=S)Nc2cccc(C)c2)cc1,-24.8,0.2,1.2,81.4*,2.3,2.9
Nc1cc(Cl)ccc1Oc1ccc2ccccc2c1,27.0,0.3,0.7,70.9*,0.1,-2.4
COc1ccc(C2CC(c3ccc(Cl)cc3)n3nc(N)nc3N2)cc1 (centres undefined),-3.7,0.6,1,37.7,-6.1,-1.7
CCOc1ccc(N2C(=O)C(Cl)=C(Nc3ccccc3O)C2=O)cc1,-3.9,0.9,1,14.2,-15.7,5.2
COc1ccc(-c2c(C)nn3c(N4CCN(Cc5ccccc5)CC4)cc(C)nc23)cc1OC,84.9*,0.3,0.2,67.8*,23.0,1.9
Cc1ccc(-n2nc3ccc(NC(=O)c4ccc5c(c4)OCO5)cc3n2)cc1,17.2,0.9,0.8,5.5,-5.2,139.2*
Cc1ccc(CN(c2ccc(C(=O)N3CCCC3)cc2)S(C)(=O)=O)cc1,27.1,0.9,0.7,11.1,2.8,-3.7
CCCOC(=O)C1=C(C)NC2=C(C(=O)CC(C)(C)C2)C1c1ccc(N(C)C)cc1 (centres undefined),79.7*,0.1,0.2,85.4*,-11.1,-1.3
CCc1ccc(/C=N/NC(=O)c2cc(C3CC3)nc3ccc(Br)cc23)s1,36.1,0.9,0.6,9.5,17.6,-5.6
CC1(C)Cc2c(sc3nc4n(c(=N)c23)CCC4)CO1,-4.3,1.2,1,-19.1,-25.6,3.1
N#CC1=C(N)NC(SCC(=O)Nc2ccccc2)=C(C#N)C12CCCC2,94.6*,0,0.1,98.8*,6.4,2.5
NS(=O)(=O)c1ccc(NCc2ccccc2OCc2ccc(F)cc2)cc1,77.6*,0.7,0.2,30.8,64.7*,-6.2
COc1cc2c(cc1NC(=O)c1cc(-c3ccncc3)nc3ccc(C)cc13)oc1ccccc12,86.6*,0.4,0.1,61.0*,-46.4,77.9
CN(Cc1ccccc1)C(=O)COC(=O)c1cc(-c2ccc(Cl)s2)nc2ccccc12,87.8*,0.4,0.1,56.3*,-2.8,-5.6
Cc1cc(=O)oc(C)c1C(=O)OCC(=O)c1ccccc1,12.5,0.6,0.9,39.2,-11.0,-2.5
SMILES,CYP2C9 inh,CYP2C19 activ,CYP2C9 act,CYP2C19 inhib,Mac1 fbg inh,Mac1 fbg enh
Cc1noc(C)c1S(=O)(=O)N1CCC(C(=O)NCCC2=CCCCC2)CC1,6.4,1,0.9,0.5,6.0,-0.8
O=C(CSCc1ccccc1)N/N=C/c1ccccc1OCc1ccccc1,60.2*,0.9,0.4,13.5,21.3,-1.2
COCCNC(=O)c1onc(CSc2cc(C)cc(C)c2)c1C(=O)O,33.2,0.8,0.7,17.4,x,x
O=C1Nc2ccc(Br)cc2C1=Nc1ccc(-c2nnc3n2CCCCC3)cc1,-39.1,1.3,1.4,-30.4,-12.3,-1.7
Cc1ccc(C(C)C)c(OCC(=O)NN=C2CCCCCCC2)c1,x,x,x,x,6.3,3.8
c1ccc(CN2CCN(c3ncnc4nc[nH]c34)CC2)cc1,3.5,0.6,1,37.0,-6.0,2.3
CN(C)c1nc2ccc(OCCN3CCCCC3)cc2s1,7.8,1,0.9,4.3,12.9,-2.6
CC(=O)Nc1ccc(S(=O)(=O)Oc2cccc(N3C(=O)C4CC=CCC4C3=O)c2)cc1 (centres undefined),58.6*,0.6,0.4,42.7,6.2,1.7
COc1ccc(-c2nc(C#N)c(NCC3CCCO3)o2)cc1 (centres undefined),68.3*,0.4,0.3,58.6*,-6.6,0.0
CCNC(=O)COC(=O)c1cc(-c2ccc(OC)cc2)nc2ccccc12,60.6*,0.8,0.4,15.9,x,x
CCOC(=O)c1c(-c2ccc(C)o2)csc1N,28.9,0.4,0.7,58.8*,11.1,-0.6
COc1ccc(S(=O)(=O)c2c(N)n(Cc3ccco3)c3nc4ccccc4nc23)cc1,48.2,0.6,0.5,36.6,-0.9,85.5
CCOC(=O)CCSc1nc(C)c2cc(C)ccc2n1,57.6*,0.2,0.4,78.4*,15.3,-1.5
CC(=O)c1c(C)[nH]c(C(=O)NCCc2cccc(C)c2)c1C,34.4,0.6,0.7,37.6,x,x
Cc1nnc(SCC(=O)Nc2cccc(S(=O)(=O)N(C)c3ccccc3)c2)s1,x,x,x,x,18.3,-1.2
Cc1nn(-c2ccccc2)c(Cl)c1/C=C/C(=O)c1ccccc1,65.8*,0.3,0.3,70.3*,24.4,1.0
CCCCCCn1c(SCC(C)C)nc2c1c(=O)[nH]c(=O)n2C,57.0*,0.6,0.4,35.3,-5.7,0.6
OCCN(Cc1ccccc1)Cc1ccc(F)c(F)c1,29.6,0.2,0.7,84.3*,3.4,2.6
CC(C)n1nnnc1SCC(=O)c1ccc2c(c1)OCCO2,4.3,0.4,1,62.7*,x,x
CCOC(=O)CN(C(=O)c1ccccc1)c1ccccc1C,29.9,0.8,0.7,18.6,-23.5,0.2
CCOC(=O)C1CCN(Cc2ccccc2C(F)(F)F)CC1,34.2,0.7,0.7,26.2,8.8,0.2
C/C(=N\NS(=O)(=O)c1ccc(C)cc1)c1ccc(Br)s1,70.7*,0.4,0.3,57.7*,-2.2,1.2
COc1ccc2cc3cc(C(=O)NCC4COc5ccccc5O4)oc3nc2c1 (centres undefined),11.9,1.2,0.9,-15.2,x,x
Cc1ccc(C(=O)Cn2c(N3CCOCC3)nc3c2c(=O)n(C)c(=O)n3C)cc1,54.5*,1.1,0.5,-11.1,-12.3,-0.2
